Reference: publication PMC5540273 (PLoS ONE, 2017)

What was measured:
Settings in all cases: concentration: 1 μM, replicates: in singlicate; n = 1
[1] = system: WNK1
[2] = system: WNK2
[3] = system: WNK3
[4] = system: WNK4
[5] = system: T1, YANK1
T1 construct: gene STK32A

[6] = system: T2, YANK2
T2 construct: gene STK32B

[7] = system: T3, YANK3
T3 construct: gene STK32C

[8] = system: T4, YES
T4 construct: gene YES1

[9] = system: T5, YSK1
T5 construct: gene STK25

[10] = system: T6, YSK4
T6 construct: gene MAP3K19
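Also: KINOMEscan kinase panel screen.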

Structure (SMILES) | %Inh [1] [%] | %Inh [2] [%] | %Inh [3] [%] | %Inh [4] [%] | %Inh [5] [%] | %Inh [6] [%] | %Inh [7] [%] | %Inh [8] [%] | %Inh [9] [%] | %Inh [10] [%]
COc1cccc(C2=C(Nc3cccc(O)c3)C(=O)NC2=O)c1 [SB-390771] | 13 | 25 | 7 | 35 | 0 | 0 | 2 | 15 | 16 | 43
Nc1ncnc2scc(-c3ccc(NC(=O)Cc4cc(F)ccc4F)cc3)c12.O=C(O)C(F)(F)F [SB-731254-M] | 0 | 0 | 0 | 25 | 89 | 90.1 | 28 | 29 | 0 | 97.8
COC(=O)Nc1nc2ccc(Oc3ccc(NC(=O)Nc4cc(C(F)(F)F)ccc4F)cc3)cc2[nH]1.Cl [GW654607] | 25 | 27 | 26 | 15 | 21 | 0 | 100 | 48 | 25 | 97.2
Cc1ccc(-c2ccc3occ(-c4ccc(S(C)=O)cc4)c3c2)nn1 (stereo not drawn) | 0 | 18 | 0 | 0 | 0 | 1 | 24 | 0 | 1 | 4
O=C(Nc1n[nH]c2nc(-c3cccc(O)c3)ccc12)C1CC1 [SB-711805] | 28 | 26 | 0 | 63 | 4 | 0 | 0 | 0 | 0 | 90.9
Cl.N#CCc1ccc(Nc2nccc(Nc3ccc(Oc4ccccc4)cc3)n2)cc1 [GW639905] | 15 | 0 | 28 | 6 | 3 | 0 | 10 | 74 | 0 | 41
COc1cccc(CC(=O)N2CCc3cc(-c4cn(C)c5ncnc(N)c45)ccc32)c1 [GSK2608899] | 21 | 52 | 54 | 12 | 13 | 0 | 8 | 16 | 17 | 96.9
N#CC1(c2cccc(C(=O)Nc3cccc(Oc4ccc5nc(NC(=O)C6CC6)sc5n4)c3)c2)CC1 | 6 | 0 | 0 | 0 | 0 | 9 | 0 | 98.7 | 37 | 98.9
CCn1cnc2c(NCc3ccccc3)ncnc21 [SKF-96418] | 12 | 0 | 43 | 16 | 0 | 19 | 0 | 0 | 0 | 10
Cc1ccc(O)cc1Nc1ccnc2ccc(C(C)(C)C)cc12 [GW856805] | 38 | 0 | 21 | 0 | 29 | 4 | 45 | 76 | 1 | 48
CN(C)CCNS(=O)(=O)c1ccc(-c2ccnc3[nH]ccc23)cc1 [GSK977620] | 0 | 0 | 0 | 0 | 21 | 0 | 27 | 16 | 78 | 88
O=C(Nc1c(F)cccc1F)c1cc(C(=O)c2ccccc2F)c[nH]1 [GSK1326180] | 8 | 0 | 0 | 0 | 1 | 0 | 0 | 0 | 10 | 0
Fc1cc(Cl)ccc1Nc1ccnc2cc(-c3ccc(CN4CCOCC4)o3)ccc12 [GW560109] | 10 | 4 | 1 | 8 | 8 | 21 | 24 | 84 | 0 | 71
Cc1cccc(Nc2nc(NCCN)ncc2C(N)=O)c1 [GSK1292139] | 7 | 0 | 31 | 15 | 9 | 0 | 0 | 6 | 31 | 88
Cc1nn2c(=O)cc(N3CCO[C@H](C)C3)nc2n1Cc1cccc(Cl)c1Cl [GSK2373693] | 4 | 18 | 5 | 0 | 2 | 0 | 14 | 14 | 0 | 56
Nc1cccc(-c2ccc3c(N)n[nH]c3c2)c1 [GSK2193613] | 6 | 0 | 7 | 0 | 9 | 0 | 25 | 0 | 22 | 96.4
Cc1ccc(NC(=O)c2cccc(N3CCCCC3)c2)cc1-c1ccc(C(=O)NCC2CC2)cc1 [GSK1917008] | 13 | 0 | 2 | 10 | 9 | 11 | 22 | 10 | 12 | 35

Structure (SMILES) | %Inh [1] [%] | %Inh [2] [%] | %Inh [3] [%] | %Inh [4] [%] | %Inh [5] [%] | %Inh [6] [%] | %Inh [7] [%] | %Inh [8] [%] | %Inh [9] [%] | %Inh [10] [%]
CCNc1nccc(-c2c(-c3ccc(F)cc3)ncn2C2CCN(C)CC2)n1 | 0 | 0 | 0 | 0 | 0 | 0 | 0 | 3 | 5 | 0
Cc1ccccc1CC(=O)N1CCc2cc(-c3cn(C)c4ncnc(N)c34)ccc21 [GSK2603346] | 18 | 25 | 50 | 8 | 7 | 0 | 22 | 18 | 54 | 84
Cc1ccc(O)cc1Nc1ccnc2cc(-c3ccc(CN4CCCCC4)o3)ccc12 [GW557777] | 0 | 0 | 0 | 0 | 10 | 0 | 0 | 99.8 | 0 | 13
CC(C)c1nc(-c2cccc(NS(=O)(=O)c3c(F)cccc3F)c2)c(-c2ccnc(Nc3ccc(N4CCOCC4)nc3)n2)s1.Cl [GSK1723980] | 3 | 0 | 5 | 4 | 15 | 9 | 19 | 99.7 | 1 | 91.8
COC(=O)Nc1nc2ccc(Oc3ccc(CC(=O)Nc4cc(C(F)(F)F)ccc4F)cc3)cc2[nH]1 [GW680903] | 0 | 4 | 21 | 48 | 9 | 0 | 0 | 8 | 3 | 42
CN(C)CCOc1ccc(-c2cc(-c3ccc(Cl)c(O)c3)c(-c3ccncc3)[nH]2)cc1.Cl.Cl [SB-684387] | 11 | 21 | 47 | 33 | 26 | 28 | 0 | 55 | 13 | 27
CN(c1ccc(NC(=O)Nc2cccc(Cl)c2)cc1)c1ccnc(N)n1.Cl [GW830707] | 28 | 12 | 38 | 5 | 0 | 16 | 29 | 0 | 0 | 67
CCNC(=O)/C=C/c1n[nH]c2cc(Sc3ccccc3C(=O)NC)ccc12 | 0 | 5 | 0 | 10 | 17 | 0 | 0 | 20 | 0 | 86
CN(c1ccc(F)c(NC(=O)c2cccc(OC(C)(C)C#N)c2Cl)c1)c1ccc2nc(NC(=O)C3CC3)sc2n1 | 0 | 19 | 0 | 0 | 0 | 0 | 0 | 91.4 | 0 | 20
Fc1cc(Cl)ccc1Nc1ccnc2cc(-c3ccc(CN4CCSCC4)o3)ccc12 [GW560106] | 1 | 0 | 35 | 14 | 7 | 24 | 1 | 79 | 19 | 66
Cc1ccc(NC(=O)c2ccnc(N3CCCCC3)c2)cc1-c1ccc(C(=O)NCC2CC2)cc1 [GW775610] | 0 | 9 | 0 | 0 | 0 | 10 | 0 | 0 | 0 | 0
CC(=O)Nc1cn2nc(Oc3cccc(NC(=O)c4cccc(C(F)(F)F)c4)c3)ccc2n1 | 0 | 0 | 0 | 0 | 0 | 0 | 0 | 96.2 | 0 | 99.9
COc1cc(Nc2nccc(N3CCC(NS(=O)(=O)c4ccc(NC(C)=O)cc4)CC3)n2)cc(OC)c1OC [GSK1379825] | 0 | 16 | 25 | 23 | 2 | 7 | 0 | 39 | 16 | 32
Cl.O=C(Nc1ccc(Oc2ccc3[nH]c(NC(=O)c4ccco4)nc3c2)cc1)Nc1cc(C(F)(F)F)ccc1F [GW683134] | 2 | 0 | 14 | 9 | 2 | 0 | 14 | 61 | 0 | 92.9
Nc1ncc(-c2ccc3nccc(-c4ccncc4)c3c2)cc1S(=O)(=O)N1CCCCC1 [GSK1693850] | 1 | 4 | 13 | 64 | 5 | 0 | 0 | 10 | 13 | 69
CC(C)c1nc(-c2ccc(F)c(NS(=O)(=O)c3c(F)cccc3F)c2)c(-c2ccnc(Nc3ccc(N4CCOCC4)nc3)n2)s1 [GSK1804250] | 7 | 0 | 0 | 31 | 42 | 71 | 15 | 99.2 | 32 | 40
